This passage reports growth inhibition results from PubChem BioAssay (NCI).

Experiment [1] in a line: NCI Yeast Anticancer Drug Screen. Data for the rad50 strain (AID 155).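 Also: 0% = growth of vehicle-only cultures of the same strain.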 Particulars: S. cerevisiae rad50 strain growth inhibition; at 50.0 µM; hits give high values. The method in brief:
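Readout: growth inhibition relative to vehicle-treated cultures. Compound exposure was carried out in a genetically defined yeast strain deficient in DNA damage repair.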

Experiment [2] in a line: NCI Yeast Anticancer Drug Screen. Data for the mec2-1 strain (AID 157). Particulars: S. cerevisiae mec2-1 strain, at 50.0 µM, hits give high values. The essentials:
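mec2-1 yeast strain, carrying an alteration in DNA damage repair or cell cycle control, was exposed to compounds; growth inhibition was measured relative to vehicle-treated controls.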

Experiment [3] is described as follows: NCI Yeast Anticancer Drug Screen. Data for the sgs1 mgt1 strain (AID 161).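 Also: 0% = growth of cultures given vehicle only.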 Particulars: S. cerevisiae sgs1 mgt1 strain, at 50.0 µM, hits give high values. The method in brief: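 Growth of a repair-deficient yeast mutant was monitored after compound treatment and expressed as inhibition relative to vehicle-treated cultures.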
A short description of experiment [4]: NCI Yeast Anticancer Drug Screen. Data for the cln2 rad14 strain (AID 165).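 Also: 0% = growth equal to vehicle treated cultures.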 Particulars: S. cerevisiae cln2 rad14 strain, at 50.0 µM, hits give high values. The method in brief:
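Yeast carrying cln2 and rad14 alterations (cell cycle control and DNA damage repair) were exposed to compounds. Growth inhibition was measured against vehicle-treated controls.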

Experiment [5] in a line: NCI Yeast Anticancer Drug Screen. Data for the bub3 strain (AID 167). Particulars: S. cerevisiae bub3 mutant strain, at 50.0 µM, hits give high values. The essentials: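 Readout: yeast growth inhibition, expressed relative to vehicle-only wells. The test organism is a mutant strain from a panel with lesions in DNA repair or checkpoint genes.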
Experiment [6] is described as follows: NCI Yeast Anticancer Drug Screen. Data for the mlh1 rad18 strain (AID 175). Particulars: S. cerevisiae mlh1 rad18 strain growth inhibition; at 50.0 µM; hits give high values. The essentials: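 Growth inhibition of the yeast strain was measured after compound exposure and expressed relative to vehicle-treated controls. The strain carries defined defects in DNA damage repair.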

Compounds without any hit were thinned out: in the full panel of roughly 79,000, 15% have a hit. Values without a mark were called inactive. Active and inactive are the calls of the source. Rule as the data show it: active = growth inhibition above about 70%; inactive = the rest.

For the molecule `COc1ccccc1NC(=O)CC(=O)N1N=C(C)C(N=Nc2ccc(S(N)(=O)=O)cc2)C1=O` (stereo not given), the growth inhibition in experiment [1] was 13.3%; in experiment [2] it was -1.65%; in experiment [3], -8.2%; in experiment [4], 12.8%; in experiment [5] it was 11%; in experiment [6] it was 11.3%.
Consider `O=S1(=O)CCNc2ccccc2O1`, for which the growth inhibition was -3.15% in experiment [1]; -6.4% in experiment [2]; -3.55% in experiment [3]; -15.2% in experiment [4]; 7.2% in experiment [5]; 3.15% in experiment [6].
As for `O=C1/C(=C/c2ccccc2)Oc2cc(O)ccc21`, the growth inhibition in experiment [1] was 31.9%; in experiment [2], -13.8%; in experiment [3], 33%; in experiment [4], 30.4%; in experiment [5] it was 27.4%; in experiment [6] it was 34.9%.
Consider `C/C(=N/OC1=CC(=O)CC(C)(C)C1)c1ccccc1`, for which the growth inhibition in experiment [1] was 1.8%; in experiment [2], 0.8%; in experiment [3] it was 0.3%; in experiment [4], -52.9%; in experiment [5] it was 24.1%; in experiment [6], 0.6%.
For `Cc1nc(N)[nH]c(=O)c1CCO`, the growth inhibition is -1.3% in experiment [1]; -23% in experiment [2]; -36.6% in experiment [3]; 3.3% in experiment [4]; -15.1% in experiment [5]; -3.8% in experiment [6].
Take `Nc1cc([N+](=O)[O-])ccc1-c1ccc([N+](=O)[O-])cc1`: the growth inhibition in experiment [1] is 3.25%; in experiment [2], -2.2%; in experiment [3] it was 8.1%; in experiment [4], 10.2%; in experiment [5] it was 15.2%; in experiment [6], -8.85%.
As for `CCN(CC)CCOC(=O)c1c2nc3c(C(=O)OCCN(CC)CC)ccc(C)c3oc-2c(C)c(=O)c1N`, the growth inhibition in experiment [1] is 79.5% (active); in experiment [2], 35.9%; in experiment [3], 42.1%; in experiment [4] it was -5.2%; in experiment [5], 61.9%; in experiment [6], 36.3%.
As to `COc1c2cccc(Cl)c2cc2c(Cl)cccc12`, the growth inhibition was 6.3% in experiment [1]; -6.15% in experiment [2]; 1.3% in experiment [3]; 18.8% in experiment [4]; -11.2% in experiment [5]; 12.5% in experiment [6].
`S=C(SC1C=CCC1)N1CCOCC1` (stereo not given): the growth inhibition in experiment [1] is 15.7%; in experiment [2], -2.8%; in experiment [3], 13.5%; in experiment [4], -41.8%; in experiment [5], 10.1%; in experiment [6], -13.6%.
Turning to `O=S(=O)(Oc1ccc(-c2ccccc2)cc1Br)c1ccccc1`, the growth inhibition in experiment [1] is 13%; in experiment [2], -0.85%; in experiment [3], 5.55%; in experiment [4] it was 8.3%; in experiment [5], 1.8%; in experiment [6] it was -5.6%.
For `CCOC(=O)C1C(C)=CC(=O)CC1C` (stereo not given), the growth inhibition in experiment [1] was 19.8%; in experiment [2], 1.65%; in experiment [3] it was 21.9%; in experiment [4], -4.8%; in experiment [5] it was 4.5%; in experiment [6], 4.45%.
As for `COc1cccc(/C=C(\NC(C)=O)c2nc3ccc(Cl)cc3[nH]2)c1`, the growth inhibition in experiment [1] is 1.8%; in experiment [2], -1.35%; in experiment [3], 8.75%; in experiment [4] it was 2.15%; in experiment [5] it was -3.85%; in experiment [6], 8.1%.
For the molecule `COc1ccc(N2C(=O)CSC2c2c[nH]c3ccccc23)cc1` (stereo not given), the growth inhibition was -39.2% in experiment [1]; -43.5% in experiment [2]; -49.6% in experiment [3]; -16.1% in experiment [4]; -44% in experiment [5]; -47% in experiment [6].
With `COc1c(O)ccc(/C=N/NC(=S)NCOCCOC(C)=O)c1OC`, the growth inhibition was 0.85% in experiment [1]; -3.8% in experiment [2]; 1.7% in experiment [3]; 21.9% in experiment [4]; 9.95% in experiment [5]; -10.6% in experiment [6].
`C=C1C2CCC3(CCC4C5(C)CCCC4(CN(CCO)C5)C3C2)C1O` (stereo not given): the growth inhibition in experiment [1] was -13.6%; in experiment [2], -39.9%; in experiment [3] it was -4.45%; in experiment [4] it was 12.8%; in experiment [5], -13.4%; in experiment [6] it was -1.15%.
Consider `O=C(O)CCN1CCCS(=O)(=O)C1=O`, for which the growth inhibition was 11.8% in experiment [1]; 8% in experiment [2]; -0.35% in experiment [3]; 9% in experiment [4]; -0.85% in experiment [5]; -5.3% in experiment [6].
As for `OC1(c2cccc(Cl)c2)C2=NCCCN2c2ccccc21` (stereo not given), the growth inhibition is 5.05% in experiment [1]; 8.45% in experiment [2]; 6.7% in experiment [3]; 21.6% in experiment [4]; -28.4% in experiment [5]; 5.75% in experiment [6].
`O=c1[nH]c(=O)n(C2CC3OCC3O2)cc1F` (stereo not given): the growth inhibition in experiment [1] was -14.2%; in experiment [2], 35.7%; in experiment [3], -9.05%; in experiment [4], 20.1%; in experiment [5], -13.5%; in experiment [6], 11.2%.
On to `N=C(N)c1ccc(N=Nc2ccc(N)cc2N)cc1`, for which the growth inhibition was 7.4% in experiment [1]; -3.75% in experiment [2]; -7.45% in experiment [3]; 12.8% in experiment [4]; -5.25% in experiment [5]; -0.4% in experiment [6].
Regarding `CP1(=O)CC(=O)CCCCC(=O)C1`, the growth inhibition in experiment [1] is 2.25%; in experiment [2], -1.6%; in experiment [3], -1.2%; in experiment [4] it was -25.8%; in experiment [5], 42.7%; in experiment [6], 19.6%.
